From PubChem BioAssay
The full list was thinned out, with hits kept by preference.
Pf Dd2 inh: Plasmodium falciparum Dd2 growth inhibition | P. falciparum Dd2 growth, SYBR Green, 72 h | Potency, µM (doses to about 28.9 µM), hits mostly inhibitors | hit rate 4.3% among 120,000 | AID 1347417; active = well fitted inhibition curve with a large enough effect; note: nearly all actives have a fitted effect of over 65% in size
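Readout: SYBR Green fluorescence, 485 nm excitation, 535 nm emission, after ~16 h lysis at 37C. Before that, Dd2-infected red cells (2.5% hematocrit) grew 72 h with compound, 29 uM top final concentration.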
Hits are given with their value; - = inactive.

SMILES	Pf Dd2 inh
COCCNC(=O)C[C@@H]1C[C@@H](C(C)C)[C@H](CNC(=O)c2cnccn2)C=C1C	-
CCOc1ccc(C2c3c(-c4cc(C)ccc4O)n[nH]c3C(=O)N2Cc2cccnc2)cc1OCC (centres undefined)	11.2µM
CC(C)C[C@H](CO)NC(=O)C[C@@H]1c2nc(NC(=O)C(C)(C)C)sc2C[C@@H]2[C@](C)(CO)[C@H](O)CC[C@]21C	8.9µM
O=C(NCc1ccccc1)c1ccccc1OC1CN(Cc2ccsc2)C1	4µM
Cc1nc(CN(C)C(=O)c2cc(Cn3c(C)nc4ccccc43)on2)cs1	-
COc1ccc(OCC(O)Cn2c(=N)n(CCN3CCCCC3)c3ccccc32)cc1 (centres undefined)	7.94µM
Cc1ccccc1NC(=O)Cn1c(-c2ccc(F)cc2)nc(C)c(CCO)c1=O	-
COc1ccc(CCNC(=O)c2ccc3c(Cl)c4c(nc3c2)CCCC4)cc1OC	11µM
COc1ccc(C(=O)N[C@@H]2CN(c3ncccn3)C[C@H]2CO)cc1F	-
CCc1noc(-c2cn(C3CCN(C(=O)c4ccc(C)cc4)CC3)nn2)n1	-
CN(C1CCCCC1)S(=O)(=O)c1ccc2c(c1)c(=O)c(C(=O)N1CCN(c3ccc(F)cc3)CC1)cn2C	-
Cc1ccc2c(n1)N(C)[C@H](CO)CCN(Cc1ccccc1Cl)C2	-
CCOCCn1nc(C)cc1C(=O)N1C[C@@H](CN2CCCCC2)[C@@H](CO)C1	-
COCc1noc([C@@H]2CN(Cc3cccc(F)c3)C[C@H]2COC)n1	-
COc1ccc(C2CC(=O)c3c([nH]c(C(=O)OC4CCC(C)CC4)c3C)C2)cc1OC (centres undefined)	-
O=C1NCCCCCCN(Cc2ccncc2)[C@@H]2CN(Cc3ccccn3)CC[C@@H]12	-
O[C@H]1[C@H](NCc2ccc(F)cc2)[C@H]2CO[C@H](O2)[C@@H]1N1CCC(Cc2ccccc2)CC1	-
Cc1nc(CC(=O)N2CCCC(C(=O)NCCCO)C2)cs1 (centres undefined)	-
Cc1nn(-c2ccccc2)c(C)c1[C@@H]1C=C[C@@H](NC(=O)CC(C)(C)CC(=O)O)C1	-
O=C1CCN(C(=O)[C@H](Cc2ccccc2)NC(=O)c2cccs2)CCCOCCN1	-
CN1c2cc(C(=O)Nc3ccc(OC(F)(F)F)cc3)ccc2C(=O)N2CCCC21 (centres undefined)	-
Cn1cnnc1CC1CCN(C(=O)c2cccs2)CC1	-
Cc1cc(CNS(=O)(=O)c2ccc3c(c2)CCN(C(=O)C(O)C(C)C)C3)no1 (centres undefined)	-
COc1ccc(NC(=O)N2C[C@@H](F)C[C@H]2C(=O)N2CCCCC2)c(OC)c1	-
C=CCNC(=O)c1cnn2c1CN([S+](=O)([O-])c1cccc(OC)c1)CC2	-
SMILES	Pf Dd2 inh
O=C1c2cnc(-c3cccc(C(F)(F)F)c3)nc2OCCN1CC1CC1	-
O=C1CC(c2ccccc2)N(C(=O)CNC(=O)c2ccncc2)CCCCCCN1 (centres undefined)	-
O=C(NCCc1cccs1)C1CN(S(=O)(=O)c2cccnc2)CC12CCCCC2 (centres undefined)	-
COc1cccc(CN2CC(Oc3ccccc3C(=O)NC3CC3)C2)n1	4µM
CCC(Sc1nncn2c1cc1occc12)C(=O)Nc1ccc(C)c(Cl)c1 (centres undefined)	14µM
Cc1cccc(CN2CCCC(O)(CNCc3cccc(F)c3)C2=O)c1 (centres undefined)	-
NC(=O)COc1cccc(C(=O)N2C[C@H](CO)C[C@H](CN3CCCC3)C2)c1	-
CCc1nc(-c2c3n(c(=O)n(CC(=O)Nc4ccccc4OC)c2=O)CCCCC3)no1	-
CCN(CCNC(=O)C1Cn2cccc2C(=O)N1)Cc1ccccc1 (centres undefined)	-
Cc1noc(-c2cccn3c(CNC(=O)c4ccc5ccccc5n4)nnc23)n1	-
COc1ccccc1C(=O)NC(=O)Nc1ccc(-n2nc(C(F)(F)F)cc2C(F)(F)F)cc1	11.2µM
COCCO[C@H]1C(=O)N(C2CCN(C(=O)c3cc4ccccc4[nH]3)CC2)[C@H]1c1ccncc1	-
CN(Cc1ccccc1)Cc1cc(CC2(NCc3ccc(F)cc3)COC2)no1	-
CCOC(=O)c1ccc(N2C(=O)c3n[nH]c(C)c3C2c2cccc(Br)c2)cc1 (centres undefined)	13µM
COC(=O)c1c(NC(=O)c2ccc(S(=O)(=O)N3CCCCC3C)cc2)sc2c1CCN(C(C)C)C2 (centres undefined)	11µM
COC(=O)[C@@H]1Cc2c([nH]c3ccccc23)[C@H]2C[C@@H](N3CCCCC3)C[C@@H](c3ccccc3F)N21	3.98µM
Cc1cc(-c2cc3c(nc2-c2ccccc2)nc(C(=O)NCCN(C)C)n3C)ccn1	-
N#Cc1ccc(C(=O)N2Cc3[nH]cnc3C[C@H]2c2nc(-c3ccc4c(c3)OCO4)no2)cc1	10µM
O=C(O)C1CN(CC2CC2)CCN(C(=O)c2cc(=O)[nH]o2)C1 (centres undefined)	-
C[C@H]1[C@@H]2[C@@H](O)C([C@H](C)C(=O)N3CCCC3)CC[C@@]2(C)CC[C@@H]1NC(=O)Nc1cccc(F)c1 (some centres undefined)	-
Cc1ncc2n1C(=O)N(C1CCN(C(=O)c3ccccc3F)CC1)C2	-
COc1cccc([C@@H]2Nc3ccc(C(=O)O)cc3[C@@H]3C=CC[C@@H]32)c1OC	-
O=C(NC1CCN(c2cc(-c3ccc(F)cc3)[nH]n2)C1)c1ccncc1 (centres undefined)	-
O=C(Cc1ccccc1Cl)Nc1cccc(-c2nnc3n2CCCC3)c1	7.1µM
CCCCCNC(=O)c1ccc(CN2C(=O)NC3(CCS(=O)(=O)CC3)C2=O)cc1	-
SMILES	Pf Dd2 inh
CC1=C[C@@H](CNC(=O)CCC(=O)O)[C@H](C(C)C)C[C@H]1CC(=O)N1CCN(C)CC1	-
Cc1cccc(OCC(=O)NCCn2cccc2-c2nc(-c3ccc4c(c3)OCO4)no2)c1	-
COc1cccc(C(=O)N2CCN(c3cc(C(F)(F)F)ncn3)CC2)c1OC	-
Cc1ccc2c(C(=O)N3CCCCCC3)cc(NC(=O)C3CC3)cc2n1	-
CCCN1CCN(c2ncnc3sc(C(=O)Nc4ccc(OC(F)(F)F)cc4)c(C)c23)CC1	5µM
O=C(NCc1cccc(Cl)c1)c1noc(-c2ccc(F)cc2)n1	-
N#Cc1cccc(C(=O)N2CCOCCNC(=O)CC2)c1	-
CCNC(=O)N1CC(c2nnc(-c3ccncc3)o2)C2(CCOCC2)C1 (centres undefined)	-
CCCS(=O)(=O)N1CC(N(C)Cc2cccnc2)C1	-
C=CCNC(=O)N[C@H]1CO[C@H]2[C@@H]1OC[C@@H]2Nc1nccc(-c2ccccc2OC)n1	-
COc1ccc(Nc2cc3c(cn2)CN(C)CCN3C)cc1OC	-
COc1cccc(C(=O)N2CC(c3nnc(C(C)C)o3)C3(CCOCC3)C2)c1OC (centres undefined)	-
